High-throughput results as filed in PubChem BioAssay.
TSHR antagonist – blocks TSH signaling through the human TSH receptor; P16473; TSHR-expressing cells, TSH-stimulated cAMP HTRF, 2 h; hits give low values; activity change, negative = inhibition, % at 11.5 µM; actives 0.2% (n = 330,000); AID 504810;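 active = activity change below a set negative limit, meaning inhibition stronger than a set level, cut at about -70% in these data; inconclusive = activity change between two set negative limits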; also: % is scaled to controls: 0 for no effect and ±100 for the full control effect
Target sequence (P16473 whole entry, looked up): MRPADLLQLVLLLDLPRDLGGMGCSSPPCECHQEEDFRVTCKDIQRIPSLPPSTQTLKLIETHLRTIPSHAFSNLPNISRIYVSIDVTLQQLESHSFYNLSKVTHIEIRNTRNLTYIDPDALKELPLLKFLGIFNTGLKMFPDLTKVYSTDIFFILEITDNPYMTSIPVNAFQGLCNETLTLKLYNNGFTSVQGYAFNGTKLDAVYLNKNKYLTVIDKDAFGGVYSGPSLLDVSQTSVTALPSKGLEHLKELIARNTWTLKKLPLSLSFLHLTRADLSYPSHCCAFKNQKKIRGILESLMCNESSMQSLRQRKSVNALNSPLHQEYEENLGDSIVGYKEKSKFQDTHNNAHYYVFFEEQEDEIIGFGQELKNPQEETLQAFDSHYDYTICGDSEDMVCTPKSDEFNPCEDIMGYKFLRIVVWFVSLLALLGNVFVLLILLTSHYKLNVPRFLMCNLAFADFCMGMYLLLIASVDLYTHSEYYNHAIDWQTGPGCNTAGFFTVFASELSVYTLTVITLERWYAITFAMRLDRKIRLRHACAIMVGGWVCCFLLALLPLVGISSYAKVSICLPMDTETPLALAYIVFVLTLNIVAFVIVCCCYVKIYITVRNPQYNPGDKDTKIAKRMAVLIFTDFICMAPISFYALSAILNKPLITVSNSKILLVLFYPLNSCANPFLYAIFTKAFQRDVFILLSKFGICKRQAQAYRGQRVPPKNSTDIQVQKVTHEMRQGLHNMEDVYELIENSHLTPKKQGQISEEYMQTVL
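TSHR-expressing cells were treated with compounds, then stimulated with TSH at EC80 (4nM final) for 2 hours at 37 deg C. Cellular cAMP was measured by HTRF competition between lysate cAMP and cAMP-d2 for a cryptate-labelled anti-cAMP antibody.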
TCR activator – T cell receptor activation; primary human leukocytes, anti-CD3, IL-2 HTRF, 48 h; Potency, µM (series often up to 9.22 µM), for inactives: at the highest dose activation of IL-2 secretion, hits mostly activators; 330,000 tested, under 10 active; active = well fitted activation curve with a large enough effect; inconclusive = small, poorly fitted or top-dose-only effect, or another doubt; inactive = no such curve, though single readings can be large or run the other way; also: % of control where 0% means no effect
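Primary human leukocytes were stimulated with a-CD3 beads plus compounds for 48 hr without co-stimulation; secreted IL-2 was quantified by HTRF using a-IL-2-K (europium cryptate) and a-IL-2-d2, excited at 320nm with acceptor emission read at 665nm.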
pAkt inh – Akt phosphorylation inhibition. Neuro2A IGF-stimulated pAkt S473 HTRF, 20 min; hits give low values. activity change, % for hits at 50 µM. actives 0.32% (n = 360,000). AID 651550; in the data active = activity change below about -80%; inconclusive = mostly about -51% to -80%; also: % is scaled to controls: 0 for no effect and ±100 for the full control effect
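Neuro2A cells in DMEM with 0.5% FBS, overnight at 37 deg C, given compound at single 50 µM final, then IGF (6 nM final) for 20 min at 37 deg C. Lysed; phospho-Akt Ser473 by HTRF after 24 h, 665/615 ratio.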
CCT chaperon mod – modulators of cytosolic chaperonin (CCT/TRiC) activity. purified chaperonin ATPase assay, HTRF ADP detection, 30 min. activity change, % (concentration not given with the values), hits read low. actives 0.3% (n = 360,000). AID 651819; in the data active = activity change below about -30%; also: % is scaled to controls: 0 for no effect and ±100 for the full control effect
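Enzyme 40 or 20 nM (batch-dependent) in Tris pH 7.4/KCl/MgCl2/DTT; cpd 76 uM single point; ATP 10 uM; 30 min 37 °C; Transcreener ADP HTRF detection, 30 min RT; ratio 665/615.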
Starred values were filed as active, the others as inactive; i = inactive; ? = inconclusive; · = no result shown; [ ] = dose if it differs, or a comment. This is a sample that favours compounds with a hit; in the whole collection about 0.74% have one here.

SMILES	TSHR antagonist	TCR activator	pAkt inh	CCT chaperon mod
CCC(C)NS(=O)(=O)c1ccc(NC(=O)C2CCN(C(=O)c3ccco3)CC2)cc1 (stereo not given)	-12	4%	i	1
Cc1cccc(NC(=O)CCCN2C(=O)c3ccccc3C2=O)n1	30	-4%	-111%*	-3
Cc1ccc(CNC(=O)CSc2nnc3c(n2)[nH]c2ccccc23)cc1	-82*	9%	i	-1
COc1ccc2[nH]c3c(c2c1)CCNC3(C)CCc1ccc(Cl)nc1 (stereo not given)	3	-3%	i	-31*
O=C(O)C1C2C=CC(C2)C1C(=O)Nc1ccc2c(c1)OCCO2 (stereo not given)	-12	·	i	-1
O=C(C=Cc1cccs1)c1ccc(Cl)s1	·	7%	i	-2
O=C(CN1CCSCC1)N/N=C/c1ccccc1F	2	·	-98%*	-5
CN1CCN(S(=O)(=O)c2ccc(NC(=O)Cc3ccc([N+](=O)[O-])cc3)cc2)CC1	14	3%	i	1
NNC(=O)Cc1cccc2ccc(Cl)cc12	·	·	i	1
CC(C)(C)c1cc(C(F)(F)F)c(C#N)c(=O)[nH]1	-4	4%	i	-3
CCN(C(=O)CSc1nnc(-c2ccccc2)o1)c1c(N)n(Cc2ccccc2)c(=O)[nH]c1=O	-109*	-11%	i	3
COc1ccc(CNCc2ccc(C(F)(F)F)cc2)cc1OC	-3	8%	i	0
CN1C(=O)CC(N2CCN(C(=O)CN3CCCC3)CC2)C1=O (stereo not given)	-7	11%	i	1
COc1ccc(NN=Nc2ccc([N+](=O)[O-])cc2)cc1	-13	·	i	4
O=C(OCCOCCN=C1NS(=O)(=O)c2ccccc21)c1ccncc1	2	-3%	-107%*	3
COc1ccc(NC(=O)C2CCN(C(=O)C3CC(=O)N(c4ccc(C)cc4)C3)CC2)cc1 (stereo not given)	5	6%	i	1
CC(C)C(=O)Nc1c2c(nc3c1CCC3)CCCC2	0	1%	i	-1
COc1ccc(N(CC(=O)Nc2cc(C)ccc2C)S(=O)(=O)c2ccccc2[N+](=O)[O-])c(OC)c1	1	4%	i	2
Cc1[nH]nc2c1/C(=N\O)CC(C)(C)C2	-1	-2%	i	-1
O=S1(=O)CCC(NS(=O)(=O)/C=C/c2ccccc2)C1 (stereo not given)	-4	·	-114%*	0
CCOC(=O)c1cc(-c2ccccc2)sc1NC(=O)C(C)(C)C	18	-1%	i	-31*
Cc1ncc(N=Nc2ccc(F)cc2)c(-c2ccc(Cl)cc2)n1	-6	-2%	-118%*	0
C/C(=N\Nc1cc(-c2ccccc2)nc(-c2ccc(Br)cc2)n1)c1cccc(N)c1	·	·	i	-65*
CCOC(=O)C1CCN(C(=O)COc2ccc(Cl)cc2)CC1	2	0%	i	0
O=C(O)Cc1c[nH]c2cccc(O)c12	11	-2%	i	0
SMILES	TSHR antagonist	TCR activator	pAkt inh	CCT chaperon mod
Cc1nc(C(F)(F)F)ccc1C(=O)N1CCC1(C)C(=O)NCc1ccc(Cl)cc1 (stereo not given)	·	·	i	-1
COc1cccc(N2CCN(c3c(C#N)c(C(F)(F)F)nn3C)CC2)c1	-13	9%	i	-1
O=C(c1cc2ccccc2oc1=O)N1CCN(Cc2ccc3c(c2)OCO3)CC1	12	3%	i	-1
CCN(CC)CCNc1ncnc2c1[nH]c1ccc(OC)cc12	27	·	·	·
O=C(COc1ccccc1)Nc1ccc(-c2ccc(N3CCOCC3)nn2)cc1	-3	6%	i	-137*
O=C(CCN1C(=O)c2ccccc2C1=O)NC1=NCCS1	0	-20%	-112%*	3
CCN(CC)S(=O)(=O)c1ccc(N2CCOCC2)c(NC(=O)C23CC4CC(CC(Cl)(C4)C2)C3)c1	6	7%[46.1 µM]	i	-72*
Nc1cc(=O)[nH]c(SCC(=O)NNC(=O)Cc2ccccc2)n1	27	-4%	i	-2
Cc1ccccc1S(=O)(=O)Cc1ccc(C(=O)N2CCN(c3cccc(C)c3C)CC2)o1	-17	-2%	-111%*	-1
O=C(NNc1cccc(Cl)c1)c1cccnc1Cl	5	-6%[46.1 µM]	i	0
CC(Oc1ccc(Cl)cc1Cl)C(=O)Nc1cccnc1 (stereo not given)	?	-3%[46.1 µM]	-112%*	-1
Cn1cc(CNC(=O)Nc2ccc3c(c2)OCO3)cn1	4	-3%	-106%*	-2
CC(C)(C)n1ncc2c(=O)n(CC(=O)c3ccccc3)cnc21	18	7%[46.1 µM]	-115%*	-1
CC(C)[C@@H]1Cc2[nH][nH]c(=O)c2[C@H](C(C)C)O1	·	·	i	2
C[C@H](CO)N1C[C@H](C)[C@@H](CN(C)Cc2ccncc2)Oc2ccc(NC(=O)Cn3cnnn3)cc2C1=O	4	2%	i	2
O=C(Nc1nc2ccccc2[nH]1)C1CC(=O)N(c2ccc3c(c2)OCCO3)C1 (stereo not given)	1	2%	-112%*	-1
Cc1cc(C)c(NC(=O)C2CCCN2CCO)c(C)c1 (stereo not given)	0	-10%	·	0
NC(=O)CSc1nnc(NC(=O)c2ccc(S(=O)(=O)N3CCOCC3)cc2)s1	7	-5%	i	-58*
COc1ccc(NC(=O)CC2C(=O)NCCN2C(=O)c2ccc(N(C)C)cc2)cc1 (stereo not given)	-4	-1%	i	-50*
COc1ccc(-c2nnc(SCC(=O)OC3CCCCC3)o2)cc1OC	-4	0%	-117%*	-1
CCN(c1ccccc1C(=O)O)S(=O)(=O)c1ccc2[nH]c(=O)[nH]c2c1	21	-4%	i	-9
C/C=C(\C)CN1CCC(Oc2ccc(C(=O)NCc3ccccn3)cc2)CC1	4	3%	i	-2
O=C(CSc1nncs1)N1c2ccccc2Sc2ccccc21	-71*	1%	i	1
Cc1ccc2cc(C3CC(c4ccco4)=NN3C(=O)CCCC(=O)O)c(Cl)nc2c1 (stereo not given)	8	-3%	i	0
C=C(C)C(=O)Nc1cccc(C2=NOC3(C2)C[C@H](C(N)=O)N(C(=O)/C=C/C)C3)c1 (stereo not given in full)	18	-3%	i	-50*
O=C(c1cc2ccccc2oc1=O)N(Cc1ccccc1)Cc1ccc2c(c1)OCO2	0	-3%[46.1 µM]	-124%*	-17
COc1ccc(S(=O)(=O)N(C)C)cc1NC(=O)c1ccc(OCC2CCCO2)cc1 (stereo not given)	·	·	i	0
